High-throughput results from PubChem.
Shown is part of a subset that was picked to be rich in hits.
Pf Dd2 growth – blocks in vitro growth of P. falciparum Dd2; 120,000 compounds, 4.3% hits; Potency, µM (top dose mostly 28.9 µM), actives largely listed as inhibitors; P. falciparum Dd2 growth, SYBR Green, 72 h; active = well fitted inhibition curve with a large enough effect; note: nearly all actives have a fitted effect of over 65% in size
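Infected erythrocytes (Dd2, 0.3% parasitemia, 2.5% hematocrit final) are added to compound in RPMI-1640/Albumax II medium, grown 72 h at 37C in low oxygen, then lysed with saponin/Triton-X containing SYBR Green and read by fluorescence.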
Large screens that a line does not name were inactive.

Cc1ccc2oc(=O)c3cnn(CC(=O)N4CCN(c5ccccc5)CC4)c3c2c1	none
CCN(CC)c1cc(C)c2cc(NC(=O)c3ccc(OC)c(OC)c3)ccc2n1	none
COC(=O)c1cccc(-c2nc(C3CC(=O)N(c4ccc(F)c(Cl)c4)C3)no2)c1 (centres undefined)	none
Cc1ccc(C)c(S(=O)(=O)c2cn(C)c3cc(F)c(F)cc3c2=O)c1	none
COCC1(C(=O)N2CCN(C)C3(CCNC(=O)CC3)C2)CC1 (centres undefined)	none
O=C(NCc1ccccc1)c1cc2c(s1)CCN(C(=O)c1ccccc1)C2	none
O=C1CC(c2ccccc2)N(C(=O)COc2ccc(F)cc2)CCCCCCN1 (centres undefined)	none
O=C(NCCc1noc(-c2ccccc2)n1)c1n[nH]c2ccccc12	none
COCC(=O)N1C[C@@H]2C[C@H]1C(=O)N(Cc1ccc(OC)cc1)c1ccccc1O2	none
COc1ccccc1CN1C[C@@H]2C(=O)N(Cc3ccc4c(c3)OCO4)C(=O)[C@@H]2C1	none
OC1CN(Cc2ccccc2)CCN(Cc2ccc(OC(F)F)cc2)C1 (centres undefined)	none
O=C(COc1ccc(Cl)cc1)Nc1cccc(-c2nnc3n2CCCC3)c1	Pf Dd2 growth 3.2µM
Cc1ccc(S(=O)(=O)N2CCCC(Cn3c(C)nc4cccnc43)C2)cc1Cl (centres undefined)	Pf Dd2 growth 7.1µM
Cc1nn(-c2ccc(C(C)(C)C)cc2)c(C)c1[C@@H]1C=C[C@@H](NC(=O)CC2(CC(=O)O)CCCC2)C1	none
O=C(C1CCOCC1)N1CCN(C(=O)N2CC3CC(C2)[C@H]2CCCC(=O)N2C3)CC1 (some centres undefined)	none
CCOc1ccc(Nc2c3c(nc4nncn24)CCC3)cc1	none
CN(Cc1ccc(-c2ccccc2)cc1)Cc1cccnc1	Pf Dd2 growth 4µM
COc1cccc(C(=O)N2CCC(c3nn(-c4ccc(Cl)cc4)c(=O)[nH]3)CC2)c1	none
O=C(c1ccc(C2CCCNC2)cc1)N1CCC(Oc2cccc(F)c2)CC1 (centres undefined)	Pf Dd2 growth 13µM
COc1cc(=O)n2c(c1C(=O)Nc1cccc(F)c1)CCCC2	none
COC(=O)C1=C(C)N=C2SC=C(CC(=O)NCc3ccccc3)N2C1c1ccccc1F (centres undefined)	none
Cc1cccc(N(C)c2ccc3cc(S(=O)(=O)N4CCCC4)ccc3n2)c1	none
COc1cccc(N2C(=O)NC(=NC3CCCCC3)C23CCN([S+](=O)([O-])c2cccs2)C3)c1 (centres undefined)	none
COc1cccc(C(=O)NCc2nnc3c(-c4nc(C)no4)cccn23)c1	none
Cc1nn(-c2ccc(C(F)(F)F)cc2)c(C)c1[C@@H]1C=C[C@@H](NC(=O)NC(C)C)C1	none
N#Cc1ccccc1CN1CCCCCCNC(=O)[C@@H]2C[C@@H](C(=O)N3CCc4ccccc4C3)C[C@@H]21	Pf Dd2 growth 3.2µM
Cc1ccc(Cn2nc3n(c2=O)-c2cc(Cl)ccc2OC3)cc1	none
COCCNC(=O)[C@H]1C[C@H](Oc2cccnc2)CN1C(=O)Cc1cccc(OC)c1	none
COc1ccc(-c2noc(CC3CCN(C(=O)Cc4ccsc4)CC3)n2)cc1	none
Cc1noc(C)c1-c1cc2cc(C(C)C)oc2c(NC2CCOCC2)n1	Pf Dd2 growth 11.2µM
CSc1cccc(NC(=O)Cn2c(N3CCCCC3)nc(C)c(C)c2=O)c1	none
CC1(C(=O)N2CCC(c3ccccc3)CC2)CCc2cnc(Nc3ccncc3)nc21 (centres undefined)	Pf Dd2 growth 10µM
COc1ccc(-c2noc([C@@H](C)N(C)C)c2C(=O)O)cc1	none
COc1cccc(CN(C)C(=O)c2cn(Cc3ccc(Cl)cc3)nn2)c1	none
O=C(NCC1CCCCC1)c1ccc2c(c1)N(S(=O)(=O)c1ccccc1)CC2	Pf Dd2 growth 4.47µM
CCCCOc1ccc(C(=O)Nc2sc3c(c2C(=O)OCC)CCCCC3)cc1	none
C[S+](=O)([O-])c1ccc(-c2nc(C(=O)NCc3ccc(F)cc3)n3ccncc23)cc1	Pf Dd2 growth 11.2µM
COc1ccccc1C(=O)N1CCC(N2CCCOC2=O)CC1	none
CCc1[nH]nc(C(=O)N(Cc2cccnc2)CC2CCN(C3CCCC3)CC2)c1C	none
N#Cc1ccc(C(=O)N2C[C@@H](Oc3ccccc3)C[C@H]2C(=O)NC2CC2)cc1	none
Cc1cc2c(-c3cccc(S(C)(=O)=O)c3)nc(-c3c(C)noc3C)cc2[nH]1	none
COC(=O)c1ccc2nc(CO[C@H]3CN(Cc4ccc(C(F)(F)F)cc4)C[C@H]3F)[nH]c2c1	none
Cn1ncc(N2CCC(NC(=O)c3ccsc3)CC2)cc1=O	none
COc1ccc(OCc2nc3c(n2Cc2ccccc2)C(=O)N(CC2CC2)CCN3)cc1OC	none
COc1ccccc1CN1CCC2(CC1)OC(=O)N(Cc1ccccc1F)C2(C)c1ccccc1 (centres undefined)	Pf Dd2 growth 3.98µM
COC[C@@H]1[C@H](C(=O)Nc2cc(OC)ccc2OC)CCC(=O)N1C	none
CN1[C@@H](CCC(=O)Nc2ccccc2)CNC(=O)[C@@H]2[C@H]1CCN2Cc1ccc(C(F)(F)F)cc1	none
O=C(CN1C(=O)CNC1=O)N1CCCC(Nc2ccc3c(c2)OCO3)C1 (centres undefined)	none
CN1C(=O)C2(CCN(C(=O)c3ccccc3)C2)c2ccccc21 (centres undefined)	none
CCOc1ccccc1C(=O)Nc1ccc(S(=O)(=O)Nc2nc(C)cc(C)n2)cc1	none
CC(C)N1CCN(C(=O)CN2CC3CC(C2)[C@H]2CCCC(=O)N2C3)CC1 (some centres undefined)	none
Cc1noc(C)c1-c1cc2c(cc(-c3ccccc3)n2C)c(N2CCOCC2)n1	none
COc1cc(C2CC(=O)N(Cc3cccc(F)c3)c3ccccc3S2)cc(OC)c1OC (centres undefined)	Pf Dd2 growth 4.5µM
CN1[C@@H](CCC(=O)NCc2cccnc2)CNC(=O)[C@@H]2[C@H]1CCN2C1CCCCC1	none
c1cc(CN2CC[C@H]3CNC[C@H]32)cc(OCCCCN2CCCCC2)c1	none
O=C(Cc1ccccc1)N1CC2CC(C1)[C@H]1CCCC(=O)N1C2 (some centres undefined)	none
COc1ccc(Cl)cc1C(=O)NCc1nnc2cc(-c3nc(C(C)C)no3)ccn12	none
O=C1NCCCCCCN(C(=O)Nc2ccccc2F)[C@H]2CCC[C@@H]12	none
Cc1nc2cccnc2n1CC1CCCN(S(=O)(=O)c2ccc(F)c(F)c2)C1 (centres undefined)	none
C[C@@H](NC(=O)c1cccn1C)c1c(-c2ccc(F)cc2)noc1C(=O)O	none
O=C(CCc1ccc2c(c1)OCO2)N[C@H](c1ccccn1)C1CC(O)C1 (some centres undefined)	none
CCc1cccc(-n2c(=O)c3cccnc3n2CC(=O)Nc2c(C)cc(C)cc2C)c1	none
CCN(C(=O)CN1C(=O)c2ccccc2Sc2ccc(C(=O)OC)cc21)c1cccc(C)c1	Pf Dd2 growth 11µM
Cc1ccc2nc(-c3cc(NC(=O)/C=C/c4ccccc4)ccc3Cl)oc2c1	Pf Dd2 growth 11µM
